Active and inactive are the calls of the source.
Assays:
[1] = tested on: Plasmodium falciparum Sir2 (PF13_0152, Sir2A); assay: Plasmodium falciparum Sir2A binding compounds – biochemical, small-molecule microarray, 635 nm fluorescence, primary screen (AID 1098); settings: fluorescence 635 nm, higher = more signal;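 further: score merges spot fluorescence intensity with its signal-to-noise ratio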
[2] = probe aDKK1 binding to arrayed compounds – biochemical, biotinylated probe, 635/667 nm fluorescence, primary screen (AID 1099); settings: small-molecule microarray, higher = more signal;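 further: score merges 667nm spot fluorescence with signal to noise across triplicate slides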
[3] = probe aCHRDL2 binding to arrayed compounds – biochemical, biotinylated probe, 635/667 nm fluorescence, primary screen (AID 1100); settings: small-molecule microarray, higher = more signal
[4] = change in splice reporter luminescence, either direction, cell-based, HEK293, spliceosome inhibition project, primary screen (AID 1101); settings: HEK293 splicing luciferase reporter, 24 h, higher = more signal, called active from +8 up or from −8 down;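 further: HEK293 cells carrying a splicing-competent luciferase reporter gene; test concentration not given here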
[5] = target: Fibroblast growth factor 10 (Homo sapiens) (UniProt O15520); assay: compounds binding fibroblast growth factor 10 – biochemical, small-molecule microarray, 635 nm fluorescence, primary screen (AID 1102); settings: FGF10 binding, fluorescence 635 nm, higher = more signal
[6] = tested on: glycogen synthase kinase-3 (GSK3A per assay name; protocol says GSK3B); assay: compounds binding glycogen synthase kinase-3 – biochemical, small-molecule microarray, 635 nm fluorescence, GSK3A, primary screen (AID 1103); settings: fluorescence 635 nm, higher = more signal; further: the record names both GSK3A and GSK3B
[7] = target: Epidermal growth factor receptor (Homo sapiens) (UniProt P00533); assay: compounds binding epidermal growth factor receptor – biochemical, small-molecule microarray, 635 nm fluorescence, primary screen (AID 1104); settings: EGFR binding, higher = more signal;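 further: score merges 667 nm emission intensity with spot signal to noise over triplicate slides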
[8] = target: Follistatin-related protein 3 (Homo sapiens) (UniProt O95633); assay: compounds binding follistatin-related protein 3 – biochemical, small-molecule microarray, 635 nm fluorescence, primary screen (AID 1105); settings: FSTL3 binding, higher = more signal;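 further: score merges emission near 667 nm and signal to noise per printed spot across three slides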
[9] = target: Dickkopf-related protein 1 (Homo sapiens) (UniProt O94907); assay: small molecules binding DKK1 protein – biochemical, small-molecule microarray, 635 nm fluorescence scan, primary screen (AID 1106); settings: higher = more signal;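 further: score merges emission near 667 nm with signal to noise over three replicate slides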
[10] = tested on: Inhibin beta A chain (activin A); assay: small molecules binding activin A – biochemical, small-molecule microarray, 635 nm fluorescence scan, primary screen (AID 1107); settings: INHBA, higher = more signal;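 further: mouse activin A protein probed at 4.33 µg/mL on printed slides; score merges bound-protein fluorescence near 667 nm with spot signal-to-noise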
[11] = tested on: Human papillomavirus type 1a protein E7 (residues 44-93); assay: small molecules binding HPV E7 44-93 – biochemical, small-molecule microarray, residues 44-93, 635 nm fluorescence, primary screen (AID 1108); settings: fluorescence 635 nm, higher = more signal;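 further: E7 fragment applied at 1 µg/mL in TBST for 1 h at 4 C; score combines spot fluorescence with its signal to noise ratio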
[12] = hepatitis C replication reporter changes, two-sided – Huh7 cells, luciferase reporter, HCV replication inhibitor project, primary screen (AID 1109); settings: Huh7 HCV replicon luciferase reporter, 48 h; higher = more signal;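 further: huh7 hepatoma cells harbouring a luciferase neomycin HCV replicon reporter; luciferase luminescence as measure of HCV replicon replication; test concentration not given here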
[13] = target: Left-right determination factor 2 (Homo sapiens) (UniProt O00292); assay: small molecules binding LEFTY2 protein – biochemical, small-molecule microarray, 635 nm fluorescence scan, primary screen (AID 1110); settings: higher = more signal
[14] = target: Calmodulin-1 (Homo sapiens) (UniProt P0DP23); assay: small molecules binding calmodulin-1 with EGTA – biochemical, small-molecule microarray, Cy5-labelled CALM1, profiling panel (AID 1111); settings: Cy5-CALM1 binding fluorescence, higher = more signal;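 further: labelled calmodulin applied in Tris saline Tween buffer holding calcium plus EGTA and DTT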
[15] = target: Calmodulin-1 (Homo sapiens) (UniProt P0DP23); assay: small molecules binding Ca-loaded calmodulin-1 – biochemical, small-molecule microarray, Cy5-labelled CALM1, plus calcium, artefact control for SMM control-protein annotation, profiling panel (AID 1112); settings: Cy5-CALM1 binding fluorescence, higher = more signal;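 further: score merges spot fluorescence with signal to noise from triplicate slides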
[16] = probe aWnt5a binding to arrayed compounds – biochemical, biotinylated probe, 635/667 nm fluorescence, primary screen (AID 1113); settings: small-molecule microarray, higher = more signal;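 further: score merges 667 nm fluorescence intensity with signal-to-noise per printed feature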
[17] = probe aShh binding to arrayed compounds – biochemical, biotinylated probe, 635/667 nm fluorescence, primary screen (AID 1114); settings: small-molecule microarray, higher = more signal;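 further: probe is biotin-labelled aShh protein from a stem cell growth factor screen; measures binding of labelled protein to compounds printed on the slide; score merges feature fluorescence at 667 nm with signal-to-noise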
[18] = probe aNog binding to arrayed compounds – biochemical, biotinylated probe, 635/667 nm fluorescence, primary screen (AID 1115); settings: small-molecule microarray, higher = more signal;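 further: probe is biotinylated aNog protein used at 0.15 µg/mL for 1 h at 4 C; z-score combines 667 nm fluorescence of each spot with its signal to noise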
[19] = target: Torsin-1A-interacting protein 1 (Homo sapiens) (UniProt Q5JTV8); assay: compound microarray binding of lysate hLAP1 – cell lysate, small-molecule microarray, COS7 lysate, 635/667 nm fluorescence, primary screen (AID 1116); settings: 635 nm fluorescence, higher = more signal
[20] = target: Alpha-bungarotoxin (Bungarus multicinctus) (UniProt P60615); assay: compounds binding labelled alpha-BTX control protein – biochemical, small-molecule microarray, Alexa647 label, 635/667 nm fluorescence, artefact control for SMM control protein annotation, profiling panel (AID 1117); settings: alpha-BTX-A647 binding fluorescence, higher = more signal
Alpha-bungarotoxin (Bungarus multicinctus), sequence (P60615 whole entry, looked up): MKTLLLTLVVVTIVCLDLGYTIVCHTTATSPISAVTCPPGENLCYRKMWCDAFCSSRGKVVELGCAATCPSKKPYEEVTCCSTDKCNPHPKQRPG

Fibroblast growth factor 10 (Homo sapiens), sequence (O15520 whole entry, looked up): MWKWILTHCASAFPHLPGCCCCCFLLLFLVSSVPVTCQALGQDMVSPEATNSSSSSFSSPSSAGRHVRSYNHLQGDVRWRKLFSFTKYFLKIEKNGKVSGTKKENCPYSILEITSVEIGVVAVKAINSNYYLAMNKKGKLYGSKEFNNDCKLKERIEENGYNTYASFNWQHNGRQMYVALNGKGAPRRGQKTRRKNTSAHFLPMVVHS
Torsin-1A-interacting protein 1 (Homo sapiens), sequence (Q5JTV8 whole entry, looked up): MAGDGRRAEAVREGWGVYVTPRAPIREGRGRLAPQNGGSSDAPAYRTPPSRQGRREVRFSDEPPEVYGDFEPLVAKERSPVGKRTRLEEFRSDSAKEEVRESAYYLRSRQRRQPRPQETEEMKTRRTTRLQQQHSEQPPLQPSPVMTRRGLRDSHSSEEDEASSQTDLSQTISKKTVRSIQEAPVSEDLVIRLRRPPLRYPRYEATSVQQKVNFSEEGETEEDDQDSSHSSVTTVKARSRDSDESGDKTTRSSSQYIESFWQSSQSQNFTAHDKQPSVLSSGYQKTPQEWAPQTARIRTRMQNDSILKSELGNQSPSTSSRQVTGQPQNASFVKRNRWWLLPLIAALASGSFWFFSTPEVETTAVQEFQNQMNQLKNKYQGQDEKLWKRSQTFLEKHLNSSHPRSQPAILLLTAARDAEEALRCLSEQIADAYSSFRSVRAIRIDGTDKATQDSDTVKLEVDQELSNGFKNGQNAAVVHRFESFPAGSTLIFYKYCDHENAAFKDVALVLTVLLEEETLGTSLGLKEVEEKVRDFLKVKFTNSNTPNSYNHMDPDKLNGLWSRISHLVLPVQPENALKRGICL
Dickkopf-related protein 1 (Homo sapiens), sequence (O94907 whole entry, looked up): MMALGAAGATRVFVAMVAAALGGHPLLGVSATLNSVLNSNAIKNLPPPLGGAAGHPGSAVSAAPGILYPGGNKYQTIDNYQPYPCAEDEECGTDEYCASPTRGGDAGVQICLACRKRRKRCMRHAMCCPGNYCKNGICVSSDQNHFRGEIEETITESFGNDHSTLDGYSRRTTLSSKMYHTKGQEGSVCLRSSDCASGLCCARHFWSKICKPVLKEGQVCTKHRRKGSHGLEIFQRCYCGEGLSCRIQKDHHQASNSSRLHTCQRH
Left-right determination factor 2 (Homo sapiens), sequence (O00292 whole entry, looked up): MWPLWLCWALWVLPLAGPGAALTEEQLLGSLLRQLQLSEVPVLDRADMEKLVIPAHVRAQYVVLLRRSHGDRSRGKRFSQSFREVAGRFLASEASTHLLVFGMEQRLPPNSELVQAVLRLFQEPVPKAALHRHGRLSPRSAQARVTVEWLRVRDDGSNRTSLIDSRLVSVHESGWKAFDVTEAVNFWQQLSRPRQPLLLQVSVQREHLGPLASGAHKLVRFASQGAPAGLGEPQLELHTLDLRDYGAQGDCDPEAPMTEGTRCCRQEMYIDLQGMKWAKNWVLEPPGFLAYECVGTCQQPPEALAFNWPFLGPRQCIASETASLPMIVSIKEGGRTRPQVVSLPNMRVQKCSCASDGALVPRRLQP
Follistatin-related protein 3 (Homo sapiens), sequence (O95633 whole entry, looked up): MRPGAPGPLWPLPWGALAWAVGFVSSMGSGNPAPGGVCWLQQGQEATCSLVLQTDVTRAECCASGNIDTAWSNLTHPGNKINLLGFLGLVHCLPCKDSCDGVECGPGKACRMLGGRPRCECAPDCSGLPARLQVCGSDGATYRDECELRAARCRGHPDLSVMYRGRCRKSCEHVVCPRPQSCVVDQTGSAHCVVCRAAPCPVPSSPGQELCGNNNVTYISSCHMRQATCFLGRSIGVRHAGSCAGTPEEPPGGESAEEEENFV
Epidermal growth factor receptor (Homo sapiens), sequence (P00533 whole entry, looked up): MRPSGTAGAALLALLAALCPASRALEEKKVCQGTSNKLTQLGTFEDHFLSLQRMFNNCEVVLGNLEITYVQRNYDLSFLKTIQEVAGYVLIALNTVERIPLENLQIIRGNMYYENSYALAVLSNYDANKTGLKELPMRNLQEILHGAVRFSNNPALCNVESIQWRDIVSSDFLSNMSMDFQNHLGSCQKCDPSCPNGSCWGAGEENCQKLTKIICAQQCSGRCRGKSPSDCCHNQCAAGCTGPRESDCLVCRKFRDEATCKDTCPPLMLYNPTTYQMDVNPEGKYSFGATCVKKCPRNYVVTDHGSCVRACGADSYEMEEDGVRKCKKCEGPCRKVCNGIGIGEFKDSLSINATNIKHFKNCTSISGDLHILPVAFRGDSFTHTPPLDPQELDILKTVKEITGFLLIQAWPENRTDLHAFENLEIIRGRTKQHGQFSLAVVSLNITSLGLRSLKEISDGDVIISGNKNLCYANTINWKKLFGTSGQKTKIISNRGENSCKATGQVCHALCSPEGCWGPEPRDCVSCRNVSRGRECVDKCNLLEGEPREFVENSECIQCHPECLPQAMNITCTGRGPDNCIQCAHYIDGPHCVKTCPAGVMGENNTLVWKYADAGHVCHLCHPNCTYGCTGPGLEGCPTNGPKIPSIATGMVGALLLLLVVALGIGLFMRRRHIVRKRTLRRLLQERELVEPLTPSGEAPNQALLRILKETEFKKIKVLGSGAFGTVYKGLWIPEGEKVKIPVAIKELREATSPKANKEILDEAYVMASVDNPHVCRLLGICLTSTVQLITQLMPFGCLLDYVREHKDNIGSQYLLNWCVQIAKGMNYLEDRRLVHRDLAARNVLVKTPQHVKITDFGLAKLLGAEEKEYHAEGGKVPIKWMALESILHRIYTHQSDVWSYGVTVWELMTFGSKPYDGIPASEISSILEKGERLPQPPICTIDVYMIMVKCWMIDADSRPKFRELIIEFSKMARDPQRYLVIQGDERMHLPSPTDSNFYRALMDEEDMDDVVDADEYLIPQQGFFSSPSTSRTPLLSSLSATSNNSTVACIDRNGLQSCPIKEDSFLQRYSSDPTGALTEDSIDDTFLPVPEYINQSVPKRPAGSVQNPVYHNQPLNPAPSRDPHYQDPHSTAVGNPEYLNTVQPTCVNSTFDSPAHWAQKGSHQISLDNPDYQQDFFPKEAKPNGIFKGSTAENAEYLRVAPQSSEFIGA

`NCCCCCNC(=O)[C@@H]1C[C@@H]2C(=O)N[C@@H](Cc3ccccc3)C(=O)N2[C@@H]1c1ccc(O)cc1` gave a composite z-score [1] of 1.14, a composite z-score [2] of -0.0335 and a composite z-score [3] of 0.475. For the same molecule, the z-score [4] was 1.31 (inactive), the composite z-score [5] was 1.11 and the composite z-score [6] was 1.17. For the same molecule, the composite z-score [7] was 0.632, the composite z-score [8] was 1.37 and the composite z-score [9] was 0.484. It also gave a composite z-score [10] of 0.609, a composite z-score [11] of 1.37 and a z-score [12] of -0.471. For the same molecule, the composite z-score [13] was 0.406, the composite z-score [14] was 1.18 and the composite z-score [15] was 1.16. It also gave a composite z-score [16] of -0.0425, a composite z-score [17] of -0.138 and a composite z-score [18] of -0.144. For the same molecule, the composite z-score [19] was 0.672 and the composite z-score [20] was 0.924.
In the case of `COc1ccc(CCNC(=O)[C@@]2(Sc3ccc(C)cc3)CC(=O)N(C(C)C)[C@@H]2c2ccc(CO)cc2I)cc1`, the composite z-score [1] is reported as 0.699, the composite z-score [2] is reported as 0.187 and the composite z-score [3] is reported as 0.778. For the same molecule, the z-score [4] was -0.658 (inactive), the composite z-score [5] was -0.316 and the composite z-score [6] was -1.02. For the same molecule, the composite z-score [7] was -0.719, the composite z-score [8] was -0.645 and the composite z-score [9] was -0.267. For the same molecule, the composite z-score [10] was 1.08, the composite z-score [11] was 0.536 and the z-score [12] was -2.41. It also gave a composite z-score [13] of -1.09, a composite z-score [14] of -0.434 and a composite z-score [15] of 0.428. The composite z-score [16] was -0.225, the composite z-score [17] was -0.0553 and the composite z-score [18] was 0.905. It also gave a composite z-score [19] of 0.341 and a composite z-score [20] of -0.333.
With `COc1ccc(CCNC(=O)[C@@]2(Sc3ccc(C)cc3)CC(=O)N(C3Cc4ccccc4C3)[C@@H]2c2ccc(CO)cc2I)cc1` the composite z-score [1] was 1.09, the composite z-score [2] was 0.736 and the composite z-score [3] was 0.575. The z-score [4] was -1.27 (inactive), the composite z-score [5] was -0.461 and the composite z-score [6] was -0.64. It also gave a composite z-score [7] of -0.895, a composite z-score [8] of -0.856 and a composite z-score [9] of -1.41. The composite z-score [10] was 0.48, the composite z-score [11] was 0.615 and the z-score [12] was -2.48. It also gave a composite z-score [13] of -0.911, a composite z-score [14] of 0.113 and a composite z-score [15] of 0.795. For the same molecule, the composite z-score [16] was -0.0398, the composite z-score [17] was -0.0234 and the composite z-score [18] was 0.136. The composite z-score [19] was 0.548 and the composite z-score [20] was 1.59.
`C=CCOC(=O)[C@H]1[C@@H]2C(=O)O[C@@H](c3ccccc3)[C@@H](c3ccccc3)N2[C@@H](c2ccc(OCCOC(=O)[C@H]3C[C@H]4C(=O)N[C@@H](CCCC[N+](C)(C)C)C(=O)N4[C@H]3c3ccc(O)cc3)cc2)[C@]12C(=O)Nc1ccc(I)cc12` showed a composite z-score [1] of 1.48, a composite z-score [2] of 0.177 and a composite z-score [3] of -0.228. For the same molecule, the z-score [4] was 1.2 (inactive), the composite z-score [5] was 0.332 and the composite z-score [6] was 0.86. For the same molecule, the composite z-score [7] was 0.0741, the composite z-score [8] was 0.803 and the composite z-score [9] was 1.41. It also gave a composite z-score [10] of 0.225, a composite z-score [11] of 0.756 and a z-score [12] of -0.537. The composite z-score [13] was 0.853, the composite z-score [14] was -0.421 and the composite z-score [15] was -0.0782. For the same molecule, the composite z-score [16] was 0.0549, the composite z-score [17] was 1.11 and the composite z-score [18] was 1.86. It also gave a composite z-score [19] of 0.218 and a composite z-score [20] of 0.659.
`O=C1N[C@@H](Cc2ccccc2)C(=O)N2[C@@H]1C[C@@H](C(=O)O)[C@H]2c1cccc(OCCO)c1` gave a composite z-score [1] of 1.56, a composite z-score [2] of 0.0092 and a composite z-score [3] of 0.18. For the same molecule, the z-score [4] was 0.152 (inactive), the composite z-score [5] was 1.45 and the composite z-score [6] was 1.29. The composite z-score [7] was 0.334, the composite z-score [8] was 0.798 and the composite z-score [9] was 1.18. For the same molecule, the composite z-score [10] was 0.806, the composite z-score [11] was 1.3 and the z-score [12] was 2.89. It also gave a composite z-score [13] of 0.941, a composite z-score [14] of -0.657 and a composite z-score [15] of 0.465. It also gave a composite z-score [16] of -0.176, a composite z-score [17] of -0.243 and a composite z-score [18] of -0.199. For the same molecule, the composite z-score [19] was 0.49 and the composite z-score [20] was 1.14.
For `[N-]=[N+]=NCc1ccccc1[C@@H]1OC(c2ccc(OCCCO)cc2)=N[C@]1(Cc1ccccc1)C(=O)NCC(O)CO` (stereo not given in full), the composite z-score [1] was 0.62, the composite z-score [2] was 0.914 and the composite z-score [3] was 0.956. The z-score [4] was 0.371 (inactive), the composite z-score [5] was 0.899 and the composite z-score [6] was 0.0871. It also gave a composite z-score [7] of -0.519, a composite z-score [8] of -1.19 and a composite z-score [9] of -0.889. It also gave a composite z-score [10] of 0.68, a composite z-score [11] of -0.0042 and a z-score [12] of -1.16. For the same molecule, the composite z-score [13] was -0.559, the composite z-score [14] was 0.168 and the composite z-score [15] was 0.305. It also gave a composite z-score [16] of 0.262, a composite z-score [17] of 0.559 and a composite z-score [18] of 1.99. For the same molecule, the composite z-score [19] was 1.95 and the composite z-score [20] was 2.68.

— PubChem BioAssay
